The text below walks through data of PubChem BioAssay.

Experiment [1] can be described thus: compound effects on lung adenocarcinoma cell viability – A549, calcein-AM fluorescence, 48 h, basal, profiling panel (AID 1162). Note: test concentration not given here. Particulars: higher = more signal.
Experiment [2] in a line: compound effects on differentiated 3T3-L1 adipocyte viability – cell-based, 3T3-L1 adipocytes, calcein-AM fluorescence, 48 h, basal, profiling panel (AID 1163). Note: test concentration not given here. Particulars: 3T3-L1 adipocytes viability, higher = more signal.
Experiment [3] can be described thus: compound effects on hepatocellular carcinoma cell viability – HepG2, calcein-AM fluorescence, 48 h, basal, profiling panel (AID 1164). Note: test concentration not given here. Particulars: higher = more signal.
The nature of experiment [4]: compound effects on multiple myeloma cell viability – MM1S, calcein-AM fluorescence, 48 h, basal, profiling panel (AID 1165). Note: test concentration not given here. Conditions: higher = more signal.
The nature of experiment [5]: calcein-AM signal in unstimulated myeloma cells – cell-based, calcein-AM fluorescence, 48 h, PK04 Diversity Set, profiling panel (AID 1166).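 Note: cells grown under basal conditions without added stimulus; test concentration not given here.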 Conditions: RPMI8226 myeloma viability, higher = more signal.
The nature of experiment [6]: JC-1 mitochondrial signal, unstimulated HepG2 cells – cell-based, JC-1 fluorescence, 24 h, 100 nL compound, profiling panel (AID 1167). Note: test concentration not given here. Conditions: HepG2 mitochondrial potential, higher = more signal.
A short description of experiment [7]: JC-1 mitochondrial signal, unstimulated adipocytes – cell-based, JC-1 fluorescence, 3T3-L1 adipocytes, 24 h, 100 nL compound, profiling panel (AID 1168). Note: test concentration not given here. Conditions: JC-1 mitochondrial fluorescence, higher = more signal, called active from +8 up or from −8 down.
The nature of experiment [8]: JC-1 mitochondrial signal, unstimulated myeloma cells – cell-based, JC-1 fluorescence, RPMI8226, 24 h, 100 nL compound, profiling panel (AID 1169). Note: test concentration not given here. Particulars: JC-1 mitochondrial potential fluorescence, higher = more signal.
Experiment [9] can be described thus: JC-1 mitochondrial signal, unstimulated MM1S myeloma – cell-based, JC-1 fluorescence, 24 h, 100 nL compound, profiling panel (AID 1170). Note: test concentration not given here. Particulars: MM1S mitochondrial potential, higher = more signal.
Experiment [10] can be described thus: resazurin metabolic signal in A549 cells – cell-based, resazurin fluorescence, 24 h, PK04 Diversity Set, profiling panel (AID 1171). Note: test concentration not given here. Particulars: A549 viability, higher = more signal, called active from +8 up or from −8 down.
Experiment [11] is described as follows: resazurin metabolic signal in HepG2 cells – cell-based, resazurin fluorescence, 24 h, PK04 Diversity Set, profiling panel (AID 1172). Note: test concentration not given here. Conditions: HepG2 viability, higher = more signal.
Experiment [12] is described as follows: budding yeast growth changes without added modifier – OD600, strain BY4716, 24 h, basal condition, primary screen (AID 1173). Particulars: S. cerevisiae BY4716 growth, OD600, 24 h; higher = more signal, called active from +8 up or from −8 down.
Experiment [13] in a line: viability profiling in MM1S myeloma cells – cell-based, resazurin fluorescence, basal, 24 h, PK04 Diversity Set, profiling panel (AID 1174). Note: test concentration not given here. Conditions: higher = more signal, called active from +8 up or from −8 down.
Experiment [14] deals with Dihydroorotate dehydrogenase (quinone), mitochondrial (Plasmodium falciparum (isolate 3D7)) (UniProt Q08210). Kind of experiment: inhibition of P. falciparum DHODH – biochemical, C-terminal His tag, absorbance 600 nm, primary screen (AID 1175).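 Note: recombinant parasite enzyme with a five histidine tag at its C terminus; test concentration not given here.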 Particulars: PfDHODH enzyme, DCIP absorbance 600 nm; higher = more signal, called active from +8 up or from −8 down.
A short description of experiment [15]: inhibition of PAO1 biofilm formation – strain PAO1, LB-PBS medium, absorbance 600 nm, primary screen (AID 1176). Note: test concentration not given here. Conditions: P. aeruginosa PAO1 growth/biofilm, A600, 12 h; higher = more signal.
Experiment [16] is described as follows: growth modulation of vineyard yeast isolate – strain RM11-1a, OD600, basal, 24 h, primary screen (AID 1177).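 Note: cultures grown under basal conditions with no added stressor; test concentration not given here.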 Conditions: S. cerevisiae RM11-1a growth, OD600, 24 h; higher = more signal, called active from +8 up or from −8 down.
Experiment [17] in a line: growth of efflux-deficient E. coli DRC39 – strain DRC39, OD650, 24 h, E. coli filamentation inducers, primary screen (AID 1178).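 Note: growth measured as culture turbidity by optical density at 650 nm; test concentration not given here.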 Particulars: E. coli DRC39 acrAB, higher = more signal, called active from +8 up or from −8 down.
Experiment [18] is described as follows: growth of efflux-deficient E. coli DRC39 – strain DRC39, OD650, 48 h, E. coli filamentation inducers, primary screen (AID 1179).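 Note: screen aims at cell division blockers that make cells filament.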 Conditions: E. coli DRC39 delta-acrAB growth, higher = more signal, called active from +8 up or from −8 down.
The nature of experiment [19]: viability profiling in RPMI8226 myeloma cells – cell-based, resazurin fluorescence, basal, 24 h, PK04 Diversity Set, profiling panel (AID 1180).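 Note: RPMI8826 multiple myeloma cell line at 5000 cells per well; test concentration not given here.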 Conditions: higher = more signal.
For experiment [20], the target named is E3 ubiquitin-protein ligase XIAP (Homo sapiens) (UniProt P98170). Kind of experiment: small molecules binding XIAP protein – biophysical, small-molecule microarray, fluorescence 635 nm, primary screen (AID 1181).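 Note: score merges 667 nm emission and signal to noise over triplicate slides.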 Particulars: higher = more signal.

The source made the active and inactive calls. Unless noted, the rule behind the calls is not given here.

Sequence of Dihydroorotate dehydrogenase (quinone), mitochondrial (Plasmodium falciparum (isolate 3D7)) (Q08210 whole entry, looked up): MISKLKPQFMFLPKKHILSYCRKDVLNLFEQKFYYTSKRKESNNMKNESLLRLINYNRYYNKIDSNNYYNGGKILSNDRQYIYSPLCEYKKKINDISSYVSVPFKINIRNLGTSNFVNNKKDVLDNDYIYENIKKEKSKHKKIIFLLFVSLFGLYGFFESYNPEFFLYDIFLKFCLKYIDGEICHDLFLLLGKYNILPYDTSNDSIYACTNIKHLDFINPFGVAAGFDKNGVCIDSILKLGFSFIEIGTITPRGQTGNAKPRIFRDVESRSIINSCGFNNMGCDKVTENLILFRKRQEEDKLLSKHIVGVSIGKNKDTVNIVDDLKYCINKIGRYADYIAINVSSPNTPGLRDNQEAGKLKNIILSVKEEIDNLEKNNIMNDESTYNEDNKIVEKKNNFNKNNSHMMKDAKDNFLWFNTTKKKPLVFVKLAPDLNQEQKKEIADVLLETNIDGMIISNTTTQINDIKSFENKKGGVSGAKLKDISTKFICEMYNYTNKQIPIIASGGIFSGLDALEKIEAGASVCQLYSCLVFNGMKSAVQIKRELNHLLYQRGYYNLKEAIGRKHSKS
Sequence of E3 ubiquitin-protein ligase XIAP (Homo sapiens) (P98170 whole entry, looked up): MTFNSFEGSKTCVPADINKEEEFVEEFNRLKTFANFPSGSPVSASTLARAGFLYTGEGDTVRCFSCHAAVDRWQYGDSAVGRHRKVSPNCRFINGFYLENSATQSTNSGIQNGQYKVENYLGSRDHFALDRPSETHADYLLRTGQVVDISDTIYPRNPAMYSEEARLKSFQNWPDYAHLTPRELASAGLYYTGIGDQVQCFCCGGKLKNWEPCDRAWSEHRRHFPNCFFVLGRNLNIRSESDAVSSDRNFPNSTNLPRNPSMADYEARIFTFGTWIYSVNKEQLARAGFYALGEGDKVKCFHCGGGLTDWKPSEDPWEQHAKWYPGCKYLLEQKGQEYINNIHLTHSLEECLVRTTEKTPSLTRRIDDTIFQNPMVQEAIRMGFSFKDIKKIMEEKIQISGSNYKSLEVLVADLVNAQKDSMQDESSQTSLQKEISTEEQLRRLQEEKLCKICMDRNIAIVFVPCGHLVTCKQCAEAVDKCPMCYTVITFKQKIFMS

As for `O=C(CS)NCCCCCCNC(=O)[C@@H]1C[C@@H]2C(=O)N[C@@H](Cc3ccccc3)C(=O)N2[C@@H]1c1ccc(O)cc1`, the z-score in [1] was -0.401; in experiment [2] it was 0.861; in experiment [3], -0.963; in experiment [4], -0.0227; in experiment [5], 0.612; in experiment [6], -1.67. Moreover, the z-score was -0.654 (inactive) in experiment [7]; -0.208 in experiment [8]; -0.716 in [9]; -0.226 (inactive) in [10]; -0.306 in experiment [11]; 0.636 (inactive) in [12]. Further, the z-score in [13] is 0.0515 (inactive); in experiment [15], -0.239 (inactive); in [16], 0.809 (inactive); in experiment [17], -0.288 (inactive); in experiment [18] it was -0.889 (inactive); in experiment [19] it was -0.518. For the same molecule, the composite z-score was 0.224 (inactive) in [14] and 0.0518 in experiment [20].
As to `O=C1O[C@H](c2ccccc2)[C@H](c2ccccc2)N2[C@H]1[C@@H](C(=O)Nc1nc3ccccc3s1)[C@]1(C(=O)Nc3ccc(C#CC4=CCCCC4)cc31)[C@H]2c1ccccc1OCCO`, the z-score in experiment [1] is -0.639; in experiment [2] it was 0.313; in experiment [3], -0.557; in [4], -1.63; in [5], -1.07; in [6], -2.86. Further, the z-score in [7] was -1.06 (inactive); in experiment [8], -0.798; in experiment [9], -1.46; in [10], -0.893 (inactive); in experiment [11] it was 0.111; in experiment [12], 1.86 (inactive). The z-score in [13] is -0.912 (inactive); in [15], 2.73 (inactive); in [16], 2.71 (inactive); in experiment [17], -1.27 (inactive); in [18] it was -1.24 (inactive); in experiment [19] it was -0.711. Moreover, the figures for the composite z-score in experiment [14] and in experiment [20] were 0.835 (inactive) and 0.0705, respectively.
In the case of `Cc1ccc(S[C@]2(C(=O)O)CC(=O)N(Cc3cc(C(F)(F)F)cc(C(F)(F)F)c3)[C@@H]2c2ccc(CO)cc2I)cc1`, the z-score in experiment [1] is 0.673; in [2], 0.429; in experiment [3] it was 0.324; in experiment [4], -3; in [5] it was -2.22; in experiment [6], -0.338. Further, the z-score was -0.459 (inactive) in experiment [7]; -0.325 in [8]; -1.36 in experiment [9]; 0.288 (inactive) in experiment [10]; -0.101 in experiment [11]; -3.06 (inactive) in [12]. For the same molecule, the z-score is -2.57 (inactive) in [13]; -0.481 (inactive) in experiment [15]; 0.555 (inactive) in experiment [16]; 0.0907 (inactive) in [17]; -0.0983 (inactive) in experiment [18]; -1.47 in [19]. Moreover, the composite z-score in experiment [14] is 0.0643 (inactive); in [20], -0.136.
Take `COC(=O)[C@@]1(Cc2ccc(OC)cc2)[C@H]2c3cc(C(=O)N(C)C)n(CCc4ccc(OC)c(Br)c4)c3C[C@H]2CN1C(=O)c1ccccc1`: the z-score is -1.55 in experiment [1]; -1.08 in experiment [2]; -0.992 in experiment [3]; -1.6 in experiment [4]; -4.57 in experiment [5]; 2.92 in experiment [6]. The z-score is -1.39 (inactive) in [7]; -0.855 in [8]; -2.23 in [9]; -1.39 (inactive) in experiment [10]; -0.575 in experiment [11]; 1.36 (inactive) in experiment [12]. The z-score in experiment [13] is -2.09 (inactive); in experiment [15], 1.22 (inactive); in [16] it was 0.961 (inactive); in experiment [17], -0.307 (inactive); in experiment [18], -0.025 (inactive); in experiment [19], -3.63. The values for the composite z-score in experiment [14] and in experiment [20] were 0.125 (inactive) and -0.0848, respectively.
